# TWEAK-Fn14 inh = blocks TWEAK-Fn14 interaction in a reporter cell assay; 2% of 360,000 active; TWEAK-stimulated Fn14 reporter cells, luciferase luminescence, 8 h; inhibition, % at 10 µM; AID 1159606; in the data active = inhibition above about 50%
# HIF-2a block = inhibitors of HIF-2a; 0.72% of 360,000 active; 786-0 RCC cells HIF-2a reporter, luciferase luminescence, overnight; AID 624352; inhibition, % at 18.8 µM;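 active = inhibition of the luminescence signal of 40% or more relative to plate controls, in a single-dose primary screen at 18.75 µM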
# Peg3 prom inh = inhibitors of Peg3 promoter; HeLa PEG-Prom luciferase reporter, luminescence, overnight; inhibition, % at 20 µM; 1.7% of 360,000 active;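 active = inhibition of at least 50% at 20 µM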
# CF NFkB inh = inhibitors of cystic fibrosis induced NF-kB. KKLEB NF-kB-GFP reporter, PAF-induced, GFP fluorescence overnight. inhibition, % at 5 µM. 0.86% of 360,000 active. AID 588850;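 active = at least 50% inhibition at 5 µM, scaled per plate between neutral and stimulator controls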;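 note: PAF is a Pseudomonas aeruginosa culture filtrate used as stimulus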
# KKLEB cytotox = counter-screen for CF NF-kB inhibitors: cytotoxicity; KKLEB CF airway cells viability, ATPlite luminescence, overnight; stronger effect = lower value; cells stimulated with P. aeruginosa culture filtrate; activity change (cytotoxicity), % at 5 µM; 0.36% of 360,000 active; AID 602141;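 active = corrected activity change at or below -50% at 5 µM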
# TROY NFkB inh = TROY signaling inhibition | Q293 LMP1-TROYcd NF-kB luciferase reporter, 4 h | inhibition, % at 10 µM | 0.98% of 360,000 active;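 active = compounds whose plate-normalised and pattern-corrected inhibition of the luciferase reporter signal at the single screening dose is 50% or more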
# A number is an active result; 0 = inactive; - = not tested or not shown. This is a sample that favours compounds with a hit; in the whole collection about 4% have one here.
SMILES,TWEAK-Fn14 inh,HIF-2a block,Peg3 prom inh,CF NFkB inh,KKLEB cytotox,TROY NFkB inh
CC1CCCN(S(=O)(=O)c2ccc(C(=O)Nc3ccccc3-c3nc4ccccc4[nH]3)cc2)C1 (configuration not stated),0,0,0,68,-55,0
Cc1c(C)n(CCc2ccccc2)c2ncnc(NCCCN(C)C)c12,0,0,0,0,0,0
Nc1c(C(=O)NC2CC2)sc2nc3c(c(-c4ccco4)c12)CC/C3=C/c1ccco1,83.0,0,0,0,0,0
O=c1c(O)c(-c2ccc(O)c(O)c2)oc2cc(O)cc(O)c12,68,0,0,0,0,0
COc1cccc2c1OCC(C(=O)O)C2 (configuration not stated),0,0,0,0,0,0
CCOC(=O)[C@H]1[C@H]2COc3ccc(Br)cc3[C@H]2N2C(=O)CN(Cc3ccc(C)cc3)C(=O)[C@@]12C,0,0,0,0,0,0
CCOC(=O)Cc1csc(NC(=O)CSc2ncnc3c2cnn3-c2ccc(OC)cc2)n1,61,0,0,0,0,0
Cc1nnc(NC(=O)CSc2nc3ccccc3o2)s1,0,0,0,0,0,0
CN(C)c1ccc(NC2=C(Cl)C(=O)c3ccccc3C2=O)cc1,102,96,100,80,-82,0
O=C(NCC1CCCO1)C(=Cc1cccc([N+](=O)[O-])c1)C(=O)NCC1CCCO1 (configuration not stated),0,0,0,0,0,0
O=C(NCCC1CCCCN1S(=O)(=O)c1ccc(Cl)cc1)C(=O)NCc1ccncc1 (configuration not stated),0,0,0,0,0,0
CCN(CC)c1ccc(/C=N/NC(=O)c2c(-c3ccccc3)noc2C)cc1,0,0,0,0,0,52.8
CN(C)CCCN(C(=O)c1cc(-c2cccs2)nc2ccccc12)c1nc2c(F)cccc2s1,0,0,71,0,0,0
N#C/C(C(N)=O)=C1/CCCN1Cc1ccccc1,0,0,0,0,0,0
Cc1sc(NC(=O)Cc2ccc3c(c2)OCO3)nc1-c1ccc2c(c1)CCN2C(=O)c1ccccc1F,51,0,0,0,0,0
CCCOc1ccc(-c2nc(SCc3ccccc3)[nH]c(=O)c2C#N)cc1OC,0,0,0,0,0,51.4
COc1ccc(OC)c(NC(=O)CC2SC(=Nc3ccc(F)cc3)N(CCC3=CCCCC3)C2=O)c1 (configuration not stated),0,0,0,0,0,0
CCOc1ccc(C(=O)CCC(=O)Nc2cccc(S(=O)(=O)N3CCCCC3)c2)cc1,0,0,0,0,0,0
CC(=O)N(CCc1ccccc1C)Cc1cc2cc3c(cc2[nH]c1=O)OCO3,99.6,0,0,0,0,-
O=C(Nc1nc2ccc(F)cc2s1)C1CC(=O)N(c2ccc3c(c2)OCCO3)C1 (configuration not stated),55,0,0,0,0,0
CC(C)CCSc1cc(NCCO)c([N+](=O)[O-])c2nonc12,0,0,0,0,0,0
COc1ccc([N+](=O)[O-])c(OC)c1C(=O)NC(=O)Nc1c(F)cc(F)cc1F,0,0,0,0,0,0
Clc1ccc(Cc2nc(-c3ccncc3)no2)cc1,0,0,0,0,0,0
CN1/C(=C\C(=O)Nc2ccc(Br)cc2)C(C)(C)c2ccccc21,0,0,0,0,0,0
OC(c1ccc(F)cc1)c1nc(-c2ccc(Cl)cc2)cs1 (configuration not stated),0,0,0,0,0,0
SMILES,TWEAK-Fn14 inh,HIF-2a block,Peg3 prom inh,CF NFkB inh,KKLEB cytotox,TROY NFkB inh
COc1ccc(/C=N/NC(=O)Nc2cccc3nsnc23)cc1OC,62,0,0,0,0,0
CCCc1ccc(Oc2cn[nH]c2-c2ccc(O)c(C)c2O)cc1,0,0,0,53,0,0
Cn1cnc([N+](=O)[O-])c1Cl,0,0,0,0,0,0
COc1cccc(/C=N/NC(=O)c2ccc3nc[nH]c3c2)c1O,0,0,0,0,0,0
CSCCC(=O)NC1CCCN(CCc2ccccc2)C1 (configuration not stated),0,0,0,0,0,0
Cn1cnc2nc(Cl)nc(Cl)c21,54,0,0,0,0,0
CN(C)c1cccc(C(=O)NNC(=O)CN2C(=O)C3CC=CCC3C2=O)c1 (configuration not stated),53,0,0,0,0,53
O=C(Nc1nc2ccsc2c(=O)s1)c1ccc(F)cc1Cl,0,0,0,0,0,0
COc1ccc(OCCC(=O)OCC(=O)Nc2ccc(Br)cc2)cc1,0,0,0,0,0,0

# From PubChem
